Assay results as given in article PMC7862700, “An all-to-all approach to the identification of sequence-specific readers for epigenetic DNA modifications on cytosine”.

Assays:
Assay in all cases: DAPPL (digital affinity profiling via proximity ligation, sequencing); 10 mM Tris-HCl pH 7.5, 50 mM NaCl, 1 mM DTT, 4% glycerol, room temperature, 30 min; GST-TFs on glutathione beads, 16-mer random dsDNA library, 0.1% formaldehyde crosslink after washing; high values mean tight binding
[1] = target: T1, FEV (Homo sapiens, UniProt Q99581 1-238); settings: protein: recombinant; tags: N-terminal GST; dsDNA, one strand shown
T1 sequence: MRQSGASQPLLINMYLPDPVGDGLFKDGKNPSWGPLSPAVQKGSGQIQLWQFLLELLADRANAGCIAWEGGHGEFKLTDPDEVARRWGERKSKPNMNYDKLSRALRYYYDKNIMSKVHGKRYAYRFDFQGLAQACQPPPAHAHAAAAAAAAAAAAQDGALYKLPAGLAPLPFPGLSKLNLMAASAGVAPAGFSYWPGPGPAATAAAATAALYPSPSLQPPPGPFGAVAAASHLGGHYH
Method in brief: (§1)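 GST fusions of human transcription factors were expressed in yeast and captured with glutathione beads. Once given DNA barcodes and pooled alongside a tag-only sample, they were incubated for 30 min at room temperature with 200 nmole of a random double-stranded 16-mer DNA library in Tris/NaCl/DTT/glycerol buffer, then washed, crosslinked (0.1% formaldehyde), proximity-ligated, PCR-amplified and sequenced on an Illumina NextSeq500. The binding signal of each hexamer is its read frequency for a factor divided by its frequency for the tag-only sample.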

[2] = target: ETV5 (Homo sapiens, UniProt P41161 1-510); settings: protein: recombinant; tags: N-terminal GST; dsDNA, one strand shown
Method in brief: as §1

[3] = target: HSF1 (Homo sapiens, UniProt Q00613 1-529); settings: protein: recombinant; tags: N-terminal GST; chain copies: 3; dsDNA, one strand shown
Method in brief: as §1

[4] = target: T2, SPIC (Homo sapiens, UniProt Q8N5J4 1-248); settings: protein: recombinant; tags: N-terminal GST; dsDNA, one strand shown
T2 sequence: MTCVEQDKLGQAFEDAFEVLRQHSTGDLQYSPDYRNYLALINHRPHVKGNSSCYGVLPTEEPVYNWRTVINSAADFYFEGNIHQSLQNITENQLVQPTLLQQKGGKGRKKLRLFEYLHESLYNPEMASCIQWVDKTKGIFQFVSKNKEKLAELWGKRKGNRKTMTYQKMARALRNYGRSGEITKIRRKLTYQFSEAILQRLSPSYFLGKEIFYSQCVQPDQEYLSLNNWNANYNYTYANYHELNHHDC
Method in brief: as §1

[5] = target: ELF4 (Homo sapiens, UniProt Q99607 1-663); settings: protein: recombinant; tags: N-terminal GST; dsDNA, one strand shown
Method in brief: as §1

[6] = target: T3, ELK4 (Homo sapiens, UniProt P28324-2 1-405); settings: protein: recombinant; tags: N-terminal GST; dsDNA, one strand shown
T3 sequence: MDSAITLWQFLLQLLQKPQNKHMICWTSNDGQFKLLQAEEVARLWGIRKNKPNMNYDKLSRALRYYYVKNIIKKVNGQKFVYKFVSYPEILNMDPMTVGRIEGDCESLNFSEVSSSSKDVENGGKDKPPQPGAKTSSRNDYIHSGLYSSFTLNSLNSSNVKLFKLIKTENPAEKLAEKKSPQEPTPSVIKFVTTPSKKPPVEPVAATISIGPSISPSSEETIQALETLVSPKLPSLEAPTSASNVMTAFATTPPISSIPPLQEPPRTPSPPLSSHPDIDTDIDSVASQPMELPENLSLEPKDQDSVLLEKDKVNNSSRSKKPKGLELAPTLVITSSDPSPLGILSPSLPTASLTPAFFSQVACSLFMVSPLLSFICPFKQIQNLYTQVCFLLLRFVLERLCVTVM
Method in brief: as §1

[7] = target: T4, ETV2 (Homo sapiens, UniProt O00321 1-342); settings: protein: recombinant; tags: N-terminal GST; dsDNA, one strand shown
T4 sequence: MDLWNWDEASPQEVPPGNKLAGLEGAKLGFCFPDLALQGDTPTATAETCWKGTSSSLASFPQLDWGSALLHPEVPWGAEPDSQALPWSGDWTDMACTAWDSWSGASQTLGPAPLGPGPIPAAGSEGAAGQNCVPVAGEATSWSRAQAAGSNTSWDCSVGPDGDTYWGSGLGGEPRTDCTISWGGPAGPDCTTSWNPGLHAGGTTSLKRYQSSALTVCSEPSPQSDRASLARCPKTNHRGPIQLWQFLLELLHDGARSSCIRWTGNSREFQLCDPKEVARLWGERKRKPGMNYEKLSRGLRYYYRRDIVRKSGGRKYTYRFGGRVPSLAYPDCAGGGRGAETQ
Method in brief: as §1

[8] = target: T5, ELF3 (Homo sapiens, UniProt P78545 1-371); settings: protein: recombinant; tags: N-terminal GST; dsDNA, one strand shown
T5 sequence: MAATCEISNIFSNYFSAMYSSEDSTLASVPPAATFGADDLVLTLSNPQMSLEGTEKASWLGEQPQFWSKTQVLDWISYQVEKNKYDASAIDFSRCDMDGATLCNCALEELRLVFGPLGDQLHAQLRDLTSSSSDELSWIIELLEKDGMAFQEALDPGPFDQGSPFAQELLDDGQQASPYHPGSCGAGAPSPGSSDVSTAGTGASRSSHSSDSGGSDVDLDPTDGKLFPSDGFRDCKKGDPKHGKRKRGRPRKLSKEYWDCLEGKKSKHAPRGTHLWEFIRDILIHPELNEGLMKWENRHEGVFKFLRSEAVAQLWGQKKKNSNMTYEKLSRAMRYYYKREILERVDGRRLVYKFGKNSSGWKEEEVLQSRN
Method in brief: as §1

[9] = target: CRX (Homo sapiens, UniProt O43186 1-299); settings: protein: recombinant; tags: N-terminal GST; dsDNA, one strand shown
Method in brief: as §1

[10] = target: ETV1 (Homo sapiens, UniProt P50549 1-477); settings: protein: recombinant; tags: N-terminal GST; dsDNA, one strand shown
Method in brief: as §1

ELF4, sequence (Q99607 whole entry): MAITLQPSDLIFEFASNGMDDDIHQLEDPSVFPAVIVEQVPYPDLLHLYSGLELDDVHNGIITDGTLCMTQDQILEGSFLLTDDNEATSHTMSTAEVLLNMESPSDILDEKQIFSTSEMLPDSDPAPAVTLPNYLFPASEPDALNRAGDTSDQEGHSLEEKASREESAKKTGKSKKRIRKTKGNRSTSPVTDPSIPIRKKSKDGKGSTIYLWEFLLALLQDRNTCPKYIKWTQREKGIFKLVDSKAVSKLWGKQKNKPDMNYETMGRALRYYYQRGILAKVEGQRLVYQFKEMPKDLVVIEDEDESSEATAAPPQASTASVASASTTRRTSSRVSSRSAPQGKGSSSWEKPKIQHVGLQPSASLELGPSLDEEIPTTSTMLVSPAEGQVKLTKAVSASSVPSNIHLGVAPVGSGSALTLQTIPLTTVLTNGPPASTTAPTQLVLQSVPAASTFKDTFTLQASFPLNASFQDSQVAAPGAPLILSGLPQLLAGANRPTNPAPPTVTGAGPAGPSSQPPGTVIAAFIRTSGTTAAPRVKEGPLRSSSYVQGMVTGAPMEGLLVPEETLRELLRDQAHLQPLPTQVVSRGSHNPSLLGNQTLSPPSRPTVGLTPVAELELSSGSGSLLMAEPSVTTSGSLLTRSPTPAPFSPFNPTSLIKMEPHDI
CRX, sequence (O43186 whole entry): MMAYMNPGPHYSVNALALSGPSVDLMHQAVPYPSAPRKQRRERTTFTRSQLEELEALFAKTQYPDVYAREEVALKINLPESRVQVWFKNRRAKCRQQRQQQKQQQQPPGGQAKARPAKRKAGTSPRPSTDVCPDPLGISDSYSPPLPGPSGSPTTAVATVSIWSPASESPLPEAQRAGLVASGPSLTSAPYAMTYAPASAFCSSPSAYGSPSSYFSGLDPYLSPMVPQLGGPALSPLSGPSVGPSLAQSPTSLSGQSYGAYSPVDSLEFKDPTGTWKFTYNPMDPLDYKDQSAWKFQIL
HSF1, sequence (Q00613 whole entry): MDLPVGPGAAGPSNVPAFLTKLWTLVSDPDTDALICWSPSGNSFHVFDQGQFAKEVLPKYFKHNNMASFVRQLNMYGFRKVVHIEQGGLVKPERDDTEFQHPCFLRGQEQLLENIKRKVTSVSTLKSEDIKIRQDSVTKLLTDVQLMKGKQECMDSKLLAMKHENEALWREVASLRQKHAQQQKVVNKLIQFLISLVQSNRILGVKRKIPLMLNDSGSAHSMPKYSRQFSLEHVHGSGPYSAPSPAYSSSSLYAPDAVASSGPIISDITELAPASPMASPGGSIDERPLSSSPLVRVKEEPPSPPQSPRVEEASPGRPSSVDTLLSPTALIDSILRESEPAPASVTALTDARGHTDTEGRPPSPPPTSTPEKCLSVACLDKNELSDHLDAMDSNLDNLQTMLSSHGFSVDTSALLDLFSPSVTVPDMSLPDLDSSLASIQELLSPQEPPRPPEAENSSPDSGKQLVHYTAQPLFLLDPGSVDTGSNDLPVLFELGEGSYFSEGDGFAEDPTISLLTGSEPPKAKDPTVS
ETV5, sequence (P41161 whole entry): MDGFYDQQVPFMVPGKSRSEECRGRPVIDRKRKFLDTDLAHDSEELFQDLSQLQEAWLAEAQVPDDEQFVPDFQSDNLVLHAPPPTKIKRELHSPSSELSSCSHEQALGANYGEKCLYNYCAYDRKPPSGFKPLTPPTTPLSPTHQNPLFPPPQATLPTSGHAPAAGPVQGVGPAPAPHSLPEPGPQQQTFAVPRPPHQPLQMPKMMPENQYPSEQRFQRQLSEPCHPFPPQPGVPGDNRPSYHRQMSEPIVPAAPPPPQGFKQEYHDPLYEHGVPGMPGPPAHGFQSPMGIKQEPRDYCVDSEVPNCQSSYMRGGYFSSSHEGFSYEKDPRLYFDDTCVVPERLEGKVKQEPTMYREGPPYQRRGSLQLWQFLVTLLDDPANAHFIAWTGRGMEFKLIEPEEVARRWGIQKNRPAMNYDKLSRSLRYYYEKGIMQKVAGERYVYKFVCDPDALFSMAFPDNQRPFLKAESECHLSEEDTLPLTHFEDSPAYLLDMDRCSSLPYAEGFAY
ETV1, sequence (P50549 whole entry): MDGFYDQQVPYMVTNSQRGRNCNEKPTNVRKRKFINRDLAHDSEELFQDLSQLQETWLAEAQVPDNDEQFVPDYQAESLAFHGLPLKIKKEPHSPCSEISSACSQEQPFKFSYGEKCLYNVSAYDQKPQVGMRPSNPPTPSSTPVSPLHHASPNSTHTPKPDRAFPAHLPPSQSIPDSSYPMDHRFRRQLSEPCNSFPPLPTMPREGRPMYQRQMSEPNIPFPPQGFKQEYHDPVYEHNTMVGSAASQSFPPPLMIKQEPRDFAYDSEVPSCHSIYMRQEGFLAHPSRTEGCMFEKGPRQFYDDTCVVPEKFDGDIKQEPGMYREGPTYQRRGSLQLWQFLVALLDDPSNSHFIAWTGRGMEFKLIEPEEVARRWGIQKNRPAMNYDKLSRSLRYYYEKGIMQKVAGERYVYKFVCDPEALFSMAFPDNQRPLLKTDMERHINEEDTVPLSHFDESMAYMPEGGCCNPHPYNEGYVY

## GCTTAC
[1]
  binding signal: 1.15 fold enrichment (6-mer frequency, TF over GST control)
[2]
  binding signal: 1.12 fold enrichment (6-mer frequency, TF over GST control)
[3]
  binding signal: 1.44 fold enrichment (6-mer frequency, TF over GST control)
[4]
  binding signal: 1.21 fold enrichment (6-mer frequency, TF over GST control)
[5]
  binding signal: 1.1 fold enrichment (6-mer frequency, TF over GST control)
[6]
  binding signal: 1.1 fold enrichment (6-mer frequency, TF over GST control)
[7]
  binding signal: 1.22 fold enrichment (6-mer frequency, TF over GST control)
[8]
  binding signal: 1.4 fold enrichment (6-mer frequency, TF over GST control)
[9]
  binding signal: 2.01 fold enrichment (6-mer frequency, TF over GST control)
[10]
  binding signal: 1.22 fold enrichment (6-mer frequency, TF over GST control)
